Screens (PubChem)
VLA-4 antagonist: inhibitors of LDV-FITC ligand binding to Mn2+-activated human VLA-4 integrin; inhibition, % at 10 µM (by protocol); 0.2% of 24,000 active; AID 529; Jurkat cells, LDV-FITC binding with Mn2+, flow cytometry; 100% = Mn2+-driven binding gain fully reversed; P13612;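 active = inhibition above 50%; inconclusive = compound itself fluorescent, judged against control cell fluorescence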;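 also: 0% = Mn2+ stimulated cells lacking compound and 100% = ligand binding without Mn2+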
VLA-4 allo ag: allosterically activates the human VLA-4 integrin | Jurkat cells, LDV-FITC binding, flow cytometry | 24,000 tested, under 10 active | activation, % at 10 µM (by protocol);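 active = fluorescent ligand binding to cells raised by more than 40% of the manganese-induced maximum; inconclusive = compound's own fluorescence above 85% of the ligand control signal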;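 also: 0% = ligand binding without compound and 100% = manganese-stimulated maximal binding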
FPR binder: binds the human formylpeptide receptor FPR | 0.74% of 24,000 active | inhibition, % (no concentration beside the values) | FPR-expressing cells, fluorescent ligand binding, flow cytometry;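 also: 0% = buffer wells and 100% = receptor blocker peptide wells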
Target sequence (P21462 whole entry, looked up): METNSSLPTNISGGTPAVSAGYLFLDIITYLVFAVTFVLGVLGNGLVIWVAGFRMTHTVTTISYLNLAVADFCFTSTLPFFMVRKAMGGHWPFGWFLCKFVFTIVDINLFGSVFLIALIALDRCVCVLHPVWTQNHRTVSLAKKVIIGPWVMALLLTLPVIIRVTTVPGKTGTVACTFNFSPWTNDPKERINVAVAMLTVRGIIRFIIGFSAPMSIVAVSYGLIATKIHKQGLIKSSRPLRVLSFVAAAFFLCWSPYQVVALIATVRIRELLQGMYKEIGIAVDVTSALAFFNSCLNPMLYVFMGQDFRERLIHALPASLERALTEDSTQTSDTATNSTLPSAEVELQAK
FPRL1 binder: human FPRL1 ligand, with FPR counter-screen; P25090; AID 441; inhibition, % (no concentration beside the values); FPRL1-expressing cells, fluorescent ligand binding inhibition, flow cytometry; 0.3% of 24,000 active;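 also: 0% = buffer alone and 100% = receptor blocker peptide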
Jurkat autofluor: autofluorescence counter-screen for VLA-4 integrin assays. Jurkat cells, compound autofluorescence, flow cytometry; hits give high values; 1 = vehicle-only cell background. fluorescence ratio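 (tested at 10 µM compound in the well)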. 0.61% of 24,000 active;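 active = fluorescence ratio above 2.44, which is 1 plus 3 SD of all ratios; inconclusive = signal too bright to measure linearly, ratio around 10 or more; inactive = fluorescence ratio below 2.44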;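 also: green fluorescence of cells measured with 488 nm excitation and 530 nm emission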
26S disassembly: blocks ATP-dependent breakdown of the yeast 26S proteasome; anti-FLAG beads, GFP-proteasome disassembly, flow cytometry; inhibition of disassembly, % (concentration not given with the values); 0.2% of 24,000 active; AID 751;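 active = inhibition of disassembly above about 33%, limit read from the data; inconclusive = likely self-fluorescent, control bead median signal at least 40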;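 also: plate controls were ATP control with full disassembly for no effect and ATP-gamma-S intact proteasomes for full effect; higher percent means more bead fluorescence retained so stronger block of disassembly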
Starred values were filed as active, the others as inactive; ? = inconclusive; / = no result shown. Only some compounds are listed: those with a hit (about 1.9% of all), similar ones and a draw of the others. Rule as the data show it, unless noted: active = inhibition above about 30%; inconclusive = no clear call, values can overlap the other calls; inactive = below that.

SMILES	VLA-4 antagonist	VLA-4 allo ag	FPR binder	FPRL1 binder	Jurkat autofluor	26S disassembly
CC(=O)C1=C(O)C(=O)N(Cc2ccco2)C1c1ccc(F)cc1 (stereo not drawn)	-16	5	-1	7	1.1	0
COc1ccc(NC(=O)C2C(=O)N(CCO)C3(C)CC2c2ccccc2O3)cc1 (stereo not drawn)	15	-8	18	16	0.99	0
CCCCCNC(=O)CCn1c(=O)oc2ccccc21	-9	8	0	0	1	0
Cc1n[nH]c(C)c1S(=O)(=O)N1CCCC(C(=O)NC2CCCc3ccccc32)C1 (stereo not drawn)	?	?	0	-3	2.5*	1
O=C(C1CCN(S(=O)(=O)c2cccc3cccnc23)CC1)N1CCc2ccccc21	3	2	-6	-2	1.1	-2
CC(C)NS(=O)(=O)c1cccc2nsnc12	-10	-3	3	-4	1.1	1
Cc1ccc(C)c(/C(O)=C2\C(=O)C(=O)N(CCCn3ccnc3)C2c2ccncc2)c1 (stereo not drawn)	/	/	37*	25	/	/
CCCCN(CC)CCNC(=O)c1cc2c(C)nc3ccccc3c2o1	-6	2	-3	-1	1.1	1
Cc1nc2c(-c3ccccc3)c(C)nn2c(C)c1CCC(=O)NCc1ccco1	6	-5	6	-1	1.1	0
C=C(C)C1Cc2c(C)nn(-c3nc(C)cc(C)n3)c2C1 (stereo not drawn)	54*	-20	-6	-4	1	3
CCOC(=O)c1cc(NC(=O)C2C3CCC(O3)C2C(=O)O)cc(C(=O)OCC)c1 (stereo not drawn)	/	/	2	15	/	/
CCN(CC)CCN1C(=O)C(=O)/C(=C(/O)c2c(C)[nH]c(C(=O)OC)c2C)C1c1ccccc1 (stereo not drawn)	/	/	30*	16	/	/
Cc1noc(/C=C/N(C)C)c1S(=O)(=O)N1CCN(c2ccccc2)CC1	-20	-1	10	7	1.1	-1
COc1ccccc1OCc1ccc(C(=O)NCCN(C)C)o1	-14	1	-2	-1	1	-1
Cc1ccc(N2CCN(C(=S)c3ccc(N(C)C)cc3)CC2)cc1	?	?	-6	-6	3.5*	6
CCCc1cc(C(=O)Nc2ccc(C(C)=O)cc2)no1	8	2	-4	-8	0.98	1
COc1ccc(-c2nc(-c3ccc(NC(=O)c4ccc(Br)o4)cc3)no2)cc1OC	-3	-3	43*	50*	0.99	3
CCOC(=O)c1c(NC(=O)C2C3CCC(O3)C2C(=O)O)sc(C)c1-c1ccc(C)cc1 (stereo not drawn)	/	/	46*	-4	/	/
CCOC(=O)C1CCN(Cc2ccc(C(=O)OC)cc2)CC1	-17	4	48*	55*	1.1	1
CCC(=O)N1Cc2ccccc2-c2ccccc2C1=O	-13	-2	3	-2	1	0
Nc1nc2n(n1)C(c1ccccc1Cl)CC(c1ccc(F)cc1)N2 (stereo not drawn)	?	?	1	-4	2.7*	0
NC(=O)c1oc2ccccc2c1NC(=O)c1nc2ccccc2s1	?	?	-4	3	5.4*	10
CCOc1ccc(S(=O)(=O)N2CCc3ccccc3C2)cc1	?	?	3	-4	3.2*	1
Cc1ccc(C)c(-n2c(CNC(=O)c3ccco3)nnc2SCC(=O)N2CCc3ccccc32)c1	2	0	55*	0	1	0
Cc1c(C(=O)NC2CCCc3ccccc32)oc2ccc(S(=O)(=O)N3CCOCC3)cc12 (stereo not drawn)	4	-5	38*	8	1.1	1
CSc1nc(N)nc(SCC(=O)c2ccccc2)c1C#N	18	-1	3	5	1.1	-2
